Sampled rows, rich in hits. Any-hit rate of the full collection: about 4.7%.
tim10-1 inh – growth inhibitors of tim10-1 mutant yeast, primary screen, luminescence, uHTS. S. cerevisiae tim10-1 ts strain growth, BacTiter-Glo, 24 h. inhibition, % at 20 µM. 330,000 compounds, 2.2% hits. AID 463190, 2010;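 active = inhibition of at least 40%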;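 also: mutant grown at 25 °C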
EBI2 block – EBI2 receptor antagonists, beta-arrestin recruitment, primary screen, cell-based, luminescence, 7a,25-OHC stimulation, uHTS; 7a,25-OHC stimulated; inhibition, % at 5 µM; G-protein coupled receptor 183 (Homo sapiens), P32249; 360,000 compounds, 0.81% hits; in the data active = inhibition above about 38%;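 also: enzyme fragment complementation signal reports receptor beta-arrestin coupling in cells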
Target sequence (P32249 whole entry, looked up, the tested form may be a part): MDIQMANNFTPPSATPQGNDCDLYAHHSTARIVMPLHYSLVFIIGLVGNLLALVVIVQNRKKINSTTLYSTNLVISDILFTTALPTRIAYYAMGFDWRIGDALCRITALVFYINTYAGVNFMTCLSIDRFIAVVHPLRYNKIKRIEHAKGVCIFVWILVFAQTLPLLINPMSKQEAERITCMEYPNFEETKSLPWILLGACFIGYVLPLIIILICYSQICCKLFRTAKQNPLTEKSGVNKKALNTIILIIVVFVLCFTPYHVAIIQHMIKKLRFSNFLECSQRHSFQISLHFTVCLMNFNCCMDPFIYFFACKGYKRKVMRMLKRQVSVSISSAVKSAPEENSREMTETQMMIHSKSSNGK
PfHsp90 set2 – growth inhibition of PfHsp90-expressing yeast, primary screen, antimalarial PfHsp90 inhibitor project, S. cerevisiae, BacTiter-Glo luminescence, single point, set 2 | BacTiter-Glo ATP, 48 h; yeast lacking PDR1 and PDR3 efflux regulators | inhibition, % at 9.4 µM | 310,000 compounds, 0.32% hits;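 active = every replicate shows inhibition above about 80%, whatever the replicate mean, limit read from the data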
TIM10 inh – growth inhibitors of isogenic TIM10 control yeast, primary screen, counter-screen for tim10-1 yeast inhibitor project, luminescence, uHTS; 330,000 compounds, 1.4% hits; AID 463195, 2010; inhibition, % at 10 µM; S. cerevisiae TIM10 strain growth, BacTiter-Glo luminescence, 24 h;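 active = inhibition of 40% or more at the single tested concentration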;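 also: wild-type TIM10 isogenic control strain grown at permissive 25 °C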
tim23-1 inh – growth inhibitors of tim23-1 mutant yeast, primary screen, luminescence, uHTS. S. cerevisiae tim23-1 growth, BacTiter-Glo luminescence, 24 h. inhibition, % at 20 µM. 330,000 compounds, 1.3% hits;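 active = growth inhibition of the mutant yeast at or above 50%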;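 also: temperature-sensitive mutant grown at 25 °C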
SKKanGAS inh – S. pyogenes SKKanGAS growth inhibitors in kanamycin, primary screen, streptokinase expression inhibitor project, SKKanGAS strain, BacTiter-Glo luminescence; 6 h; inhibition, % at 7.5 µM; 300,000 compounds, 1.3% hits; AID 1662, 2009;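 active = mean replicate score, as percent of positive control median, at least 50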;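 also: strain carries kanamycin resistance gene driven by streptokinase promoter and grows in 40 µg/ml kanamycin; loss of luminescence reflects streptokinase promoter inhibition or plain growth inhibition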
tim10-1 confirm – growth inhibitors of tim10-1 mutant yeast, confirmation, single concentration, luminescence, S. cerevisiae | 7,400 compounds, 56% hits | inhibition, % at 20 µM | S. cerevisiae tim10-1 ts strain growth, BacTiter-Glo, 24 h | shares compounds with tim10-1 inh;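 active = inhibition of yeast growth at or above a set limit in either of two repeat tests at 20 µM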;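 also: tim10-1 mutant grown at permissive 25 °C to find synthetic lethal compounds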
TIM10 conf – growth inhibitors of wild-type TIM10 yeast, confirmation, counter-screen for tim10-1 synthetic lethality project, single concentration, luminescence, S. cerevisiae. shares compounds with TIM10 inh. inhibition, % at 10 µM. S. cerevisiae tim10 strain growth, BacTiter-Glo luminescence, 24 h. 4,600 compounds, 63% hits;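 active = inhibition of yeast growth at or above a set limit in either of two replicates at 10 µM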; also: this counterscreen used the strain with wild-type TIM10
tim23-1 confirm – tim23-1 mutant yeast growth inhibitors, confirmation, luminescence, single concentration; shares compounds with tim23-1 inh; S. cerevisiae tim23-1 growth, BacTiter-Glo luminescence, 24 h; inhibition, % at 20 µM; 4,400 compounds, 83% hits; AID 463218, 2010;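 active = inhibition above about 39% in either of two replicate wells at 20 µM, limit read from the data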;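 also: temperature-sensitive tim23-1 mutant grown at 25 °C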
Numbers stand for hits; - = inactive; ? = inconclusive; . = not tested or not shown.

SMILES | tim10-1 inh | EBI2 block | PfHsp90 set2 | TIM10 inh | tim23-1 inh | SKKanGAS inh | tim10-1 confirm | TIM10 conf | tim23-1 confirm
CC(=O)Nc1ccc(CN(C)c2c(C)nc3ccc(C(=O)N4CCN(C(=O)c5ccco5)CC4)cn23)cc1 | . | - | . | . | . | . | . | . | .
COc1cc(C=O)c(Br)cc1OC1CCCC1 | 48.0 | - | - | 44.9 | 55.9 | - | 33.0 | 33.8 | 53.1
O=C(N/N=C/c1ccc([N+](=O)[O-])o1)c1ccc2c(c1)OCO2 | 64 | - | - | 64 | 79 | - | 60 | 52 | -
O=[N+]([O-])c1cc(S(=O)(=O)C(F)(F)F)ccc1Sc1nc2ccccc2[nH]1 | 60.5 | - | - | 58.1 | 67.6 | 98.9 | 47.8 | 51.0 | 58.7
Cc1nn2c(NCc3ccccn3)cc(C(C)(C)C)nc2c1-c1ccccc1 | 61.9 | - | 119.8 | 56.3 | 57.5 | 96.6 | 36.8 | 72.2 | 61.8
CC(NC(=O)c1ccc(F)cc1)c1ccc2c(c1)CCCC2 (configuration not stated) | - | - | - | - | - | - | . | . | .
NNc1nc(-c2ccccc2)c2cc(Cl)ccc2n1 | 53.6 | - | - | 48.4 | 63.1 | - | 31.5 | - | 52.1
O=C(CN1C(=O)NC2(CCCC2)C1=O)N1CCN(S(=O)(=O)c2cccc(C(F)(F)F)c2)CC1 | - | - | . | - | - | - | . | . | .
CCOC(=O)C(=Cc1ccc(-n2cncn2)cc1)C(=O)OCC | 62 | - | ? | 67 | 52 | - | 52 | 47 | 71
CS(=O)(=O)NCCSCc1c(Cl)cccc1Cl | - | - | - | - | - | - | . | . | .
C#CCN(C(=O)c1ccc(OC)c(OC2CCN(C(C)C)CC2)c1)C1CCCCC1 | - | - | - | - | - | - | . | . | .
O=c1c(O)c(-c2cccs2)oc2ccccc12 | 42 | - | - | 65 | - | 76 | 35 | 71 | .
Nc1ncnc2c1C1(CCCCC1)Cc1ccccc1-2 | 42.1 | - | - | - | 50.0 | - | - | . | -
O=C(COc1ccccc1)NCC(=O)N/N=C/c1ccc(Cl)cc1 | - | - | - | - | - | - | . | . | .
CCOc1ccc2nc(NC(=O)c3ccoc3C)sc2c1 | 75 | - | 79 | 68 | 80 | 91 | 76 | 69 | 85
CC1(C)CC(C(CC(=O)N2CCCC2)Cc2ccccc2)CCO1 (configuration not stated) | - | - | - | - | - | - | . | . | .
CC(Sc1ccc(S(=O)(=O)N2CCN(C)CC2)cn1)C(=O)NC1(C#N)CCCCC1 (configuration not stated) | - | - | - | - | - | . | . | . | .
Cc1ccc(N/N=C(\Cc2nc3ccccc3[nH]2)c2ccccc2)cc1 | . | - | - | . | . | . | . | . | .
Cc1ccc(S(=O)(=O)Nc2cccc(C(=O)NCCN3CCOCC3)c2)cc1F | - | - | - | - | - | . | . | . | .
CCN1/C(=C/C=C/c2sc3ccccc3[n+]2CC)Sc2ccccc21 | 77 | - | - | 83 | 85 | 89 | 77 | 76 | 85
Oc1ccc2ccccc2c1C=NC1CCCCC1 | 41 | - | - | - | 55 | - | - | . | 53
C=CCN(CC=C)CC(=O)Nc1cccc(Oc2cnccn2)c1 | - | - | - | - | - | - | . | . | .
Cn1cc([N+](=O)[O-])c(C(=O)Nc2cc(Oc3cccnc3)cc([N+](=O)[O-])c2)n1 | - | . | . | - | - | - | . | . | .
CC[C@]12c3[nH]c4ccc(Cl)cc4c3CCN1C(=O)[C@@H](CC(=O)NCc1ccc(OC)c(OC)c1)C[C@@H]2C(=O)N1CCN(C(=O)c2ccco2)CC1 | - | - | - | - | - | . | . | . | .
COc1ccc(CN2c3c(Br)cccc3C(=O)CS2(=O)=O)cc1 | 42 | - | - | - | 72 | . | 41 | . | 60
SMILES | tim10-1 inh | EBI2 block | PfHsp90 set2 | TIM10 inh | tim23-1 inh | SKKanGAS inh | tim10-1 confirm | TIM10 conf | tim23-1 confirm
COc1ccc2cc3cc(C(=O)NCCN4CCN(Cc5ccccc5)CC4)oc3nc2c1 | 57 | - | - | 75 | - | - | 58 | - | .
CCCNc1nc(N)nc(-c2cc(Cl)ccc2OC)n1 | - | - | - | - | - | - | . | . | .
Cc1cc(Nc2ccccc2)nc(-c2ccccc2O)n1 | 63.1 | - | - | 55.9 | 65.3 | - | 55.2 | 65.8 | 68.1
CCOC(=O)C1=CN(Cc2ccco2)S(=O)(=O)NC1c1cccc(OC)c1 (configuration not stated) | - | - | - | - | - | . | . | . | .
O=C(C[n+]1cn(C(F)F)c2ccccc21)c1ccc(Br)cc1 | 64 | - | - | 72 | 55 | - | 65 | 65 | -
CN1CCN(NC(=S)NC2CCCC2)CC1 | - | - | - | - | - | - | . | . | .
COc1ccc(CN2C(=O)C(C)=C(C)C2OC)cc1 (configuration not stated) | - | - | - | - | - | - | . | . | .
CCNC(=S)NNC(=O)c1cc(-c2ccc(OCC)cc2)nc2ccccc12 | 86 | - | . | - | 78 | - | 66 | . | 86
Cc1ccc(S(=O)(=O)c2cc3ccccc3nc2N)cc1 | - | - | . | - | - | - | . | . | .
CC1(C)CC(=NOC(=O)c2ccccc2)CC(C)(C)N1O | 58 | - | - | 58 | 68 | - | 61 | 70 | 78
Cc1nn(-c2ccccc2)c(C)c1/C=N/Nc1nc2ccccc2[nH]1 | 45.3 | - | - | 48.2 | 51.8 | 60.0 | - | - | 41.2
O=C(Nc1csc([N+](=O)[O-])c1)Nc1ccccc1Cl | 51 | - | - | 54 | 66 | - | 49 | 67 | 56
COc1ccc(-c2nnc(SCC(=O)Oc3ccc(C)cc3)o2)cc1 | 91 | - | 105 | 89 | 53 | - | 84 | 91 | 58
CCN(CC)C(=O)[C@H]1CC(CC(=O)NC(C)(C)C)C(=O)N2CCc3c([nH]c4ccccc34)[C@]12C (some centres not stated) | - | - | - | - | - | . | . | . | .
CNC(=O)C1Cc2c(-c3ccccc3Oc3ccccc3)ccnc2O1 (configuration not stated) | . | - | . | . | . | . | . | . | .
Cc1noc(C)c1C(=O)Nc1nccs1 | - | - | - | - | - | ? | . | . | .
Nc1ccc(-c2nc3ccc(N)cc3[nH]2)cc1 | - | - | - | - | - | - | . | . | .
CN(NS(=O)(=O)c1ccccc1)C(=O)c1ccccc1 | . | - | - | . | . | . | . | . | .
CCN1/C(=C/C=C/C=C/c2sc3ccccc3[n+]2CC)Sc2ccccc21 | 80 | . | . | 81 | 89 | 104 | 79 | - | 86
O=C(/C=C/c1cccnc1)c1ccc([N+](=O)[O-])cc1 | - | - | - | - | - | - | . | . | .
O=C(CSc1nc(-c2ccc(F)cc2)cc(C(F)(F)F)n1)Nc1ccc2c(c1)OCO2 | - | - | - | - | - | - | . | . | .
